PubChem BioAssay (Tox21)
Results filed as inconclusive are left out. The source made the active and inactive calls. Unless noted, the call rests on the fitted dose curve; in most records, active means well fitted curve in the direction sought with a large enough effect in the repeat runs; inconclusive means weak or mixed curves; inactive means no such curve, though single readings can be large; an effect the other way counts as inactive or inconclusive.

Legend:
[1] = qHTS assay to identify small molecule antagonists of the vitamin D receptor (VDR) signaling pathway - cell viability counter screen (AID 743225); further: on the % scale 0 is the no-effect control and ±100 the full control effect; nearly all actives have a fitted effect of over 50% in size
In short: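 Cytotoxicity counter screen read by CellTiter-Glo luminescence (30 min, room temperature) in the same wells as the VDR-bla antagonist readout. HEK 293T VDR-UAS-bla cells had 16 h at 37C with compound and 3 nM (final) 1-alpha,25-dihydroxyvitamin D3, then 2 h with FRET substrate.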

[2] = qHTS assay to identify small molecule agonists of the NFkB signaling pathway - cell viability counter screen (AID 1159515; calls by dose curve; further: nearly all actives have a fitted effect of over 55% in size; further: potency means the concentration at half of the fitted maximal effect)
In short: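 NFkB-bla ME-180 cells, 2,000/well, were plated overnight at 37 C, 5% CO2, then exposed to compounds in DMSO for 5 hr. After the bla FRET read, CellTiter-Glo was added to the same wells; luminescence was read after 30 min at room temperature.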

[3] = qHTS assay to identify small molecule agonists of the endoplasmic reticulum stress response signaling pathway (AID 1159516; active means well fitted activation curve with a large enough effect in the signal ratio in the repeat runs, not every such curve was filed as active; the % refers to the signal ratio; further: on the % scale 0 is the no-effect control and ±100 the full control effect)
In short: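 CellSensor ESRE-bla HeLa cells, carrying a beta-lactamase reporter driven by the ER stress response element, were plated overnight and exposed to compounds for 5 hr at 37 C. Reporter activity was read as FRET substrate fluorescence after 2 hr at room temperature.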

[4] = qHTS assay to identify small molecule agonists of the endoplasmic reticulum stress response signaling pathway - cell viability counter screen (AID 1159517; calls by dose curve; further: series mostly up to about 61 µM; on the % scale 0 is the no-effect control and ±100 the full control effect; nearly all actives have a fitted effect of over 50% in size)
In short: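 ESRE-bla HeLa cells, 1,500 per well, seeded overnight then treated with compounds for 5 hr at 37 C. After the beta-lactamase read, viability in the same wells is measured by CellTiter-Glo luminescence after 30 min at room temperature.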

[5] = qHTS assay to identify small molecule antagonists of the retinoid-related orphan receptor gamma (ROR-gamma) signaling pathway - cell viability counter screen (AID 1159520); further: on the % scale 0 is the no-effect control and ±100 the full control effect; nearly all actives have a fitted effect of over 50% in size
In short: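 Tet-on ROR gamma CHO cells were given compounds for 2 hr, then doxycycline hyclate at 1 uM final, and incubated 16 hr at 37 C. Viability was measured as ATP content by CellTiter-Glo luminescence.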

[6] = qHTS assay to identify small molecule agonists of the AP-1 signaling pathway - cell viability counter screen (AID 1159525; calls by dose curve; further: nearly all actives have a fitted effect of over 55% in size)
In short: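 AP-1-bla ME-180 cells in Opti-MEM with 0.5% dialyzed FBS, compound exposure 5 h at 37 C in 15-point titration. Viability read in the same wells as ATP content by CellTiter-Glo luminescence, normalised to tetra-n-octylammonium bromide and DMSO controls.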

[7] = qHTS assay to identify small molecule agonists of the AP-1 signaling pathway (AID 1159526; calls by dose curve; further: potency means the concentration at half of the fitted maximal effect)
[8] = target: Retinoic acid receptor RXR-alpha (Homo sapiens) (UniProt P19793); test: qHTS assay to identify small molecule agonists of the RXR signaling pathway (AID 1159527; calls by dose curve; further: on the % scale 0 is the no-effect control and ±100 the full control effect; nearly all actives have a fitted effect of over 35% in size)
Chain of Retinoic acid receptor RXR-alpha (Homo sapiens) (P19793 whole entry, looked up): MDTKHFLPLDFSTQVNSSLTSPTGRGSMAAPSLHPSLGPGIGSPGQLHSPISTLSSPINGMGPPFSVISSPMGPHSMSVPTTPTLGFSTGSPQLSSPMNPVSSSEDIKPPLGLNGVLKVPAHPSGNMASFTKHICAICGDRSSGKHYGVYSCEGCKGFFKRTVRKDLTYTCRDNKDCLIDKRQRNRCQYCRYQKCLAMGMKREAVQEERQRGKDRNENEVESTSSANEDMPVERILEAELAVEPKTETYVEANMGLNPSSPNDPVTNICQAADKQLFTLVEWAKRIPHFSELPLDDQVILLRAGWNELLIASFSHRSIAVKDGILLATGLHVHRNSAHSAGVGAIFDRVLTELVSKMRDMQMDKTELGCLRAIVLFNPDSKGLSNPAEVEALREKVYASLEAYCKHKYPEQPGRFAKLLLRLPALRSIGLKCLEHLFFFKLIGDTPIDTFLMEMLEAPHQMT
In short: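 Agonist-mode beta-lactamase reporter assay: HEK 293T RXR-alpha-UAS-bla cells treated 16 hr at 37 C with compounds, 9-cis retinoic acid as positive control. LiveBLAzer FRET substrate, 405 nm excitation, 460/530 nm emission.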

[9] = qHTS assay to identify small molecule agonists of the RXR signaling pathway - cell viability counter screen (AID 1159529); further: series mostly up to about 77 µM; on the % scale 0 is the no-effect control and ±100 the full control effect; nearly all actives have a fitted effect of over 50% in size
In short: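 CellTiter-Glo luminescence gave viability in the wells also read for beta-lactamase. Cells (RXR-alpha-UAS-bla HEK 293T, 2% charcoal-stripped FBS medium) had 5 hr plating, then 16 hr compound exposure at 37 C; tetraoctyl ammonium bromide served as positive control.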

[10] = qHTS assay to identify small molecule antagonists of the retinoid acid receptor (RAR) signaling pathway - cell viability counter screen (AID 1159551); further: on the % scale 0 is the no-effect control and ±100 the full control effect; nearly all actives have a fitted effect of over 35% in size
In short: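 C3RL4 cells were seeded overnight at 37 C, then treated with compounds plus 1 uM (final) retinol for 6 h at 37 C. Viability was read as ATP by CellTiter-Glo luminescence after 30 min at room temperature.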

[11] = qHTS assay to identify small molecule antagonists of the retinoic acid receptor (RAR) signaling pathway (AID 1159552)
In short: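 Luminescent RARE reporter read-out in C3RL4 cells: 6 hr co-treatment at 37 C of test compounds with retinol at 1 uM final. Cells plated overnight beforehand; luciferase reagent incubated 30 min at room temperature before reading.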

[12] = qHTS assay to identify small molecule agonists of the retinoic acid receptor (RAR) signaling pathway (AID 1159553); further: on the % scale 0 is the no-effect control and ±100 the full control effect
In short: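 C3RL4 cells carrying a RARE luciferase reporter were plated overnight at 37 C, then exposed to compounds in DMSO for 6 hr at 37 C and 5% CO2. Luminescence was read 30 min after luciferase reagent addition at room temperature.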

[13] = qHTS assay to identify small molecule antagonists of the estrogen related receptor (ERR) signaling pathway from Tox21 library - cell viability counter screen (AID 1224834); further: on the % scale 0 is the no-effect control and ±100 the full control effect; nearly all actives have a fitted effect of over 30% in size
In short: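 ERR reporter cells were plated 6 h before compound addition, then exposed to test compounds in DMSO for 17.5 h at 37 C. Viability was read as CellTiter-Fluor fluorescence after a 30-minute incubation at 37 C.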

[14] = target: Nuclear receptor ROR-gamma (Homo sapiens) (UniProt P51449); test: qHTS assay to identify small molecule antagonists of the retinoid-related orphan receptor gamma (ROR-gamma) signaling pathway (AID 1159521)
In short: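 Antagonist read-out: drop in luminescence (ONE-Glo) from an RORE-LUC reporter in CHO cells with doxycycline-inducible ROR-gamma; 2 hr compound pretreatment, 1 uM doxycycline, 16 hr incubation at 37 C.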

[15] = qHTS assay to identify small molecule antagonists of the estrogen related receptor (ERR) signaling pathway - cell viability counter screen (AID 1224818);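 further: series mostly up to about 46 µM; viability measured after 17.5 h of compound exposure; on the % scale 0 is the no-effect control and ±100 the full control effect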
In short: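 ERR reporter cells plated 6 h at 37 C/5% CO2, then compounds in DMSO pin-transferred and incubated 17.5 h at 37 C. Viability read as CellTiter-Fluor fluorescence after 30 min at 37 C.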

[16] = qHTS assay to identify small molecule antagonists of the estrogen related receptor signaling pathway with the pleiotropic PPARgamma coactivator (PGC) cell viability counter screen (AID 1224822; further: series mostly up to about 46 µM; on the % scale 0 is the no-effect control and ±100 the full control effect)
In short: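 PGC/ERR cells were seeded at 2,000 cells/well, rested 6 h at 37 C/5% CO2, then given compounds in DMSO by pin tool and incubated 17.5 h at 37 C. Viability came from CellTiter-Fluor fluorescence after 30 min.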

C=C(C)C(=O)OCCOCC
inactive: Potency [1] | Potency [2] | Potency [3] | Potency [4] | Potency [5] | Potency [6] | Potency [8] | Potency [9] | Potency [10] | Potency [11] | Potency [12] | Potency [13]
active: Potency [7] 49.2 µM

CCCCCCCCCCCCCCCCOS(=O)(=O)O
inactive: Potency [2] | Potency [3] | Potency [4] | Potency [5] | Potency [14] | Potency [10]

CC1(c2ccccc2)OC(C(=O)O)=CC1=O (stereo not drawn)
inactive: Potency [2] | Potency [3] | Potency [4] | Potency [5] | Potency [6] | Potency [7] | Potency [8] | Potency [9] | Potency [10] | Potency [11] | Potency [12] | Potency [13]

C[N+](C)(C)CCOC(=O)CCC(=O)OCC[N+](C)(C)C
inactive: Potency [1] | Potency [2] | Potency [3] | Potency [4] | Potency [5] | Potency [6] | Potency [7] | Potency [8] | Potency [9] | Potency [10] | Potency [11] | Potency [12] | outcome [15] | outcome [16] | Potency [13]

NCc1ccccc1Sc1ccccc1CO
inactive: Potency [1] | Potency [2] | Potency [3] | Potency [4] | Potency [5] | Potency [6] | Potency [7] | Potency [8] | Potency [9] | Potency [10] | Potency [11] | Potency [12] | Potency [13]

NCC(=O)O
inactive: Potency [1] | Potency [2] | Potency [3] | Potency [4] | activity, negative = cytotoxicity [5] -1.28% [at 19 µM] | viability change, negative = cytotoxic [6] -1.65% [at 15.8 µM] | activation [7] -0.769% [at 15.8 µM] | activation [8] -2.92% [at 15.8 µM] | activity change, negative = cytotoxicity [9] 4.74% [at 15.8 µM] | activity change, negative = cytotoxicity [10] -0.228% [at 19 µM] | activity, negative = inhibition [11] 0.472% [at 19 µM] | Potency [12] | viability change, negative = cytotoxic [13] 2.45% [at 19 µM]

C=C(C)C(=O)OCC
inactive: Potency [1] | Potency [2] | Potency [3] | Potency [4] | Potency [5] | Potency [6] | Potency [7] | Potency [8] | Potency [9] | Potency [10] | Potency [11] | Potency [12] | Potency [13]

CCCCCCCCCCCCN1CCCCCC1=O
inactive: Potency [3] | Potency [4] | Potency [5] | Potency [14] | Potency [10] | Potency [11] | Potency [12] | Potency [13]
active: Potency [2] 54.9 µM

OC(C#CCN1CCCC1)(c1ccccc1)c1ccccc1
active: Potency [7] 16.9 µM
inactive: Potency [1] | Potency [2] | Potency [3] | Potency [4] | Potency [5] | Potency [6] | Potency [8] | Potency [9] | Potency [10] | Potency [11] | Potency [12] | Potency [13]

CCOC(=O)Cc1cccc2ccccc12
inactive: Potency [1] | Potency [2] | Potency [3] | Potency [4] | Potency [5] | Potency [6] | Potency [7] | Potency [8] | Potency [9] | Potency [10] | Potency [11] | Potency [12] | Potency [13]

OC[C@H]1O[C@@H](OCCc2ccc(O)cc2)[C@H](O)[C@@H](O)[C@@H]1O
inactive: Potency [1] | Potency [2] | Potency [3] | Potency [4] | Potency [5] | Potency [6] | Potency [7] | Potency [8] | Potency [9] | Potency [10] | Potency [13]

CCCCC(CC)COC(=O)COc1ccc(Cl)cc1Cl (stereo not drawn)
inactive: Potency [1] | Potency [2] | Potency [3] | Potency [4] | Potency [5] | Potency [6] | Potency [7] | Potency [8] | Potency [9] | Potency [10] | Potency [11] | Potency [13]

CCCCC(CC)COC(=O)CCCCCCCCC(=O)OCC(CC)CCCC (stereo not drawn)
inactive: Potency [1] | Potency [2] | Potency [3] | Potency [4] | Potency [5] | Potency [6] | Potency [7] | Potency [8] | Potency [9] | Potency [10] | Potency [13]

CCCCCCCCCCCc1ccccc1
inactive: Potency [1] | Potency [2] | Potency [3] | Potency [4] | Potency [5] | Potency [6] | Potency [7] | Potency [8] | Potency [9] | Potency [10] | Potency [11] | Potency [13]

CCN(CC)CCNC(=O)c1cc(Br)c(N)cc1OC
inactive: Potency [1] | Potency [2] | Potency [3] | Potency [4] | Potency [5] | Potency [6] | Potency [7] | Potency [8] | Potency [9] | Potency [10] | Potency [13]

C=CC1CC2C=CC1C2 (stereo not drawn)
inactive: Potency [1] | Potency [2] | Potency [3] | Potency [4] | Potency [5] | Potency [6] | Potency [7] | Potency [8] | Potency [9] | Potency [10] | Potency [11] | Potency [13]

CC1=CC=C(C(C)C)CC1
inactive: Potency [1] | Potency [2] | Potency [3] | Potency [4] | Potency [5] | Potency [6] | Potency [7] | Potency [8] | Potency [9] | Potency [10] | Potency [13]

O=C(O)C(S)C(S)C(=O)O (stereo not drawn)
inactive: Potency [1] | Potency [2] | Potency [3] | Potency [4] | Potency [5] | Potency [6] | Potency [7] | Potency [8] | Potency [9] | Potency [10] | Potency [11] | Potency [13]

CC(CSC(=O)c1ccccc1)C(=O)N1C[C@@H](Sc2ccccc2)C[C@H]1C(=O)O (stereo partly drawn)
inactive: Potency [1] | Potency [2] | Potency [3] | Potency [4] | activity, negative = cytotoxicity [5] 3.47% [at 19 µM] | viability change, negative = cytotoxic [6] -2.27% [at 15.8 µM] | activation [7] 17.2% [at 15.8 µM] | activation [8] -12.9% [at 15.8 µM] | activity change, negative = cytotoxicity [9] -1.14% [at 15.8 µM] | activity change, negative = cytotoxicity [10] -2.34% [at 19 µM] | viability change, negative = cytotoxic [13] 7.27% [at 19 µM]
